High-throughput results (PubChem BioAssay)
An excerpt weighted towards active compounds, which were near 1.4% of everything screened.
PrPC TRFRET – inhibitors of human cell surface prion protein PrPC; P04156; TR-FRET read-out; inhibition, % at 13.8 µM; 0.43% of 370,000 active; AID 720596; in the data active means inhibition above about 24%; further: 0% = median of the test wells and 100% = reference compound wells
VHR inh abs – inhibitors of human VHR1 phosphatase (DUSP3) | P51452 | recombinant VHR phosphatase, pNPP absorbance | inhibition, % at 13.3 µM | 0.52% of 290,000 active; in the data active means inhibition above about 50%
SARS 3CLpro inh – SARS-CoV 3CLpro protease inhibition. inhibition, % at 6 µM. recombinant SARS-CoV 3CLpro, quenched FRET peptide cleavage. 0.14% of 290,000 active. P0C6X7. AID 1706; in the data active means inhibition above about 12%
Sa RN4220 lethal – kills Staphylococcus aureus RN4220; S. aureus RN4220 growth, OD600, 16 h; inhibition, % (concentration not given with the values); 0.33% of 330,000 active; in the data active means inhibition above about 85%;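 further: plate controls were untreated cells for no effect and reference antibiotic for full effect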
BJeLR lethal – BJeLR cell viability loss; 0.17% of 300,000 active; inhibition, % (concentration not given with the values); BJeLR (HRASV12) viability, CellTiter-Glo ATP luminescence, 48 h; AID 1554; in the data active means inhibition above about 50%
ugtP null kill – compounds lethal to S. aureus RN4220 ugtP deletion mutant; OD600 growth, 16 h; growth inhibition, % (no concentration beside the values); 0.54% of 330,000 active; in the data active means growth inhibition above about 68%;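 further: plate controls were untreated wells for no effect and antibiotic for full effect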
PrPC confirm – confirmation of inhibitors of cell surface human prion protein | shares compounds with PrPC TRFRET | cell surface PrPC level, TR-FRET | inhibition, % at 13.8 µM | 65% of 1,500 active; in the data active means inhibition above about 25%
LD9 cytotox – counter-screen for PrPc inhibitors: cytotoxicity in LD9 cells. luminescence viability. inhibition, % at 13.8 µM. AID 743201. 29% of 1,500 active. shares compounds with PrPC TRFRET; in the data active means inhibition above about 9.5%
* marks the source's active call; other numbers are inactive results.

For O=C(C=Cc1ccc(Cl)cc1Cl)NCCN1CCOCC1 the results were Sa RN4220 lethal -1 and ugtP null kill 5.
For Cc1ccc(N(C(=O)c2snc(C(N)=O)c2N)C(C(=O)NCCC(C)C)c2ccco2)cc1 (centres undefined) the results were PrPC TRFRET 27*, VHR inh abs 25, SARS 3CLpro inh 7, Sa RN4220 lethal -2, BJeLR lethal 2, ugtP null kill -5, PrPC confirm 34* and LD9 cytotox 2.
Screening CN(C(=O)CSc1cc(C(=O)c2nccn2C)c2ccccc2n1)c1ccccc1 returned PrPC TRFRET 89*, VHR inh abs 17, SARS 3CLpro inh -1, Sa RN4220 lethal 4, BJeLR lethal 2, ugtP null kill 13, PrPC confirm 74* and LD9 cytotox 8.
For OC(COc1ccc2ccccc2c1Br)Cn1cnc(-c2ccccc2)c1 (centres undefined) the results were PrPC TRFRET 65*, VHR inh abs 10, SARS 3CLpro inh 6, Sa RN4220 lethal 31, BJeLR lethal 9, ugtP null kill 1, PrPC confirm 84* and LD9 cytotox 1.
For CC1=C(C)[N+](=O)C2(O)CCCCC2(C)N1[O-] (centres undefined) the results were PrPC TRFRET 36*, VHR inh abs 13, SARS 3CLpro inh 0, Sa RN4220 lethal -8, BJeLR lethal 13, ugtP null kill -11, PrPC confirm 4 and LD9 cytotox -4.
For CCc1nc(SCC(=O)NNC(=O)c2ccc(OC)cc2)c2ccccc2n1 the results were PrPC TRFRET 109*, VHR inh abs 8, SARS 3CLpro inh 5, Sa RN4220 lethal 3, BJeLR lethal 7, ugtP null kill 5, PrPC confirm 116* and LD9 cytotox -10.
Screening COc1ccc(C2C3C(=O)N(C(C)(C)C)C(=O)C3[C@]3(C)C(=O)N(c4cccc(F)c4)C(=O)N23)cc1 (some centres undefined) returned Sa RN4220 lethal 6 and ugtP null kill 6.
For O=C(CCSc1ccc(Cl)cc1)N1CCN(c2ccc(O)cc2)CC1 the results were PrPC TRFRET 38*, VHR inh abs 13, SARS 3CLpro inh 4, BJeLR lethal -17, PrPC confirm 28* and LD9 cytotox 1.
Screening CC(=O)O[C@H]1C(=O)[C@]2(C)[C@H]([C@H](OC(=O)c3ccccc3)[C@]3(O)C[C@H](OC(=O)[C@H](O)[C@@H](NC(=O)c4ccccc4)c4ccccc4)C(C)=C1C3(C)C)[C@]1(OC(C)=O)CO[C@@H]1C[C@@H]2O returned PrPC TRFRET 28*, BJeLR lethal 29, PrPC confirm 25* and LD9 cytotox 4.
CCN(CC)CC(C)(C)C(=O)/C=C/c1ccc(/C=C/C(=O)C(C)(C)CN(CC)CC)cc1 was read as PrPC TRFRET 90*, PrPC confirm 105* and LD9 cytotox 96*.
`N#CC1=C2SCN(Cc3ccccc3)CN2C(=O)CC1c1cccs1` (centres undefined) gave PrPC TRFRET 27*, VHR inh abs 0, SARS 3CLpro inh 0, Sa RN4220 lethal -10, BJeLR lethal 4, ugtP null kill -9, PrPC confirm 56* and LD9 cytotox -3.
`CCOc1ccc(N(C)S(=O)(=O)c2ccc(C)c(C(=O)N3CCN(Cc4ccc5c(c4)OCO5)CC3)c2)cc1` gave PrPC TRFRET 25*, Sa RN4220 lethal 5, ugtP null kill -5, PrPC confirm 19 and LD9 cytotox -2.
Screening COC(=O)C(CC(C)C)N(Cc1ccccc1)S(=O)(=O)N(Cc1ccccc1)C(CC(C)C)C(=O)OC (centres undefined) returned Sa RN4220 lethal -2 and ugtP null kill -3.
For CCc1nc(SCC(=O)N2c3ccccc3Sc3ccccc32)c2ccccc2n1 the results were PrPC TRFRET 46*, VHR inh abs 25, SARS 3CLpro inh -5, Sa RN4220 lethal 1, BJeLR lethal 2, ugtP null kill -1, PrPC confirm 89* and LD9 cytotox -8.
`COC(=O)c1sccc1NC(=O)C1CC=CCC1C(=O)O` (centres undefined) gave PrPC TRFRET 97*, VHR inh abs -18, SARS 3CLpro inh 8, Sa RN4220 lethal 8, BJeLR lethal 0, ugtP null kill 0, PrPC confirm 92* and LD9 cytotox -1.
For Cc1ccc(NC(=O)c2nc(S(=O)(=O)Cc3ccccc3)ncc2Cl)cc1 the results were PrPC TRFRET 84*, VHR inh abs 24, SARS 3CLpro inh 2, BJeLR lethal 31, PrPC confirm 56* and LD9 cytotox 92*.
For O=C1C(=O)c2ccccc2-c2ccccc21 the results were PrPC TRFRET 27*, VHR inh abs 27, SARS 3CLpro inh 4, BJeLR lethal 100*, PrPC confirm 65* and LD9 cytotox 99*.
For C=C(CC1(C(NP(=O)(c2ccccc2)c2ccccc2)C2CC2CCCC)CC1)c1ccccc1 (centres undefined) the results were Sa RN4220 lethal 3 and ugtP null kill 4.
Screening C[C@@H]1Cc2c(O)c(O)cc(O)c2C(=O)O1 returned VHR inh abs 3, Sa RN4220 lethal 1, BJeLR lethal 0 and ugtP null kill -2.
Screening Nc1nc(-c2cccs2)c(-c2cccs2)s1 returned PrPC TRFRET 25*, VHR inh abs 6, SARS 3CLpro inh 0, Sa RN4220 lethal 4, BJeLR lethal -1, ugtP null kill 33, PrPC confirm 20 and LD9 cytotox -1.
`C=CC1c2cc(C)ccc2N(S(=O)(=O)c2ccc(C)cc2)C(c2ccccc2)C1(C#N)S(=O)(=O)c1ccccc1` (centres undefined) gave Sa RN4220 lethal 11 and ugtP null kill 14.
`Cc1ccc2c(c1)C1CN(C)CCC1N2S(=O)(=O)c1ccc(F)cc1` (centres undefined) gave Sa RN4220 lethal 5 and ugtP null kill -6.
`COc1cc(CN2CCCCCC2)cc(OC)c1OC` gave PrPC TRFRET -1, VHR inh abs 30, SARS 3CLpro inh 1, Sa RN4220 lethal -2, BJeLR lethal 11 and ugtP null kill 2.
For COCCCNc1ccn2nc(-c3ccc(OCc4ccccc4)cc3)cc2n1 the results were PrPC TRFRET 42*, PrPC confirm 30* and LD9 cytotox 2.
Screening CCN(CC)C(=O)c1cccc(-c2csc(C(C)(O)c3ccncc3)n2)c1 (centres undefined) returned PrPC TRFRET 40*, PrPC confirm 30* and LD9 cytotox 7.
O=S1(=O)CCOC2Cc3ccccc3C2N1Cc1cccc(C(F)(F)F)c1 (centres undefined) was read as Sa RN4220 lethal 10 and ugtP null kill -1.
